Out of some 69,000 compounds screened, about 8,600 (12%) showed an effect of 50% or more. The sample holds strong results, similar compounds and a random draw of the others, so the mix is not that of the screen.

This assay relates to Plasmodium berghei. The assay can be described thus: Screen against P. berghei liver stage (PbLuc), transformed with Luciferase, at 10uM. The format is functional, HepG2. The settings on record: tested at 10 uM.
Consider `Fc1cnc(N2CC[C@@H]3OC(COCc4cccnc4)CC[C@@H]32)nc1` (stereo not given in full), for which the INHIBITION is 37.8%. On to `CC(C)CN1CCc2[nH]cnc2C12CCN(C(=O)c1ccc[nH]1)CC2`, for which the INHIBITION stood at 33.4%.

For the compound `COC(=O)c1ccc(NC(=O)CCc2ccncc2)c(C)c1`, the INHIBITION came to 50.1%. For `Cn1ccnc1CN1CCC2(CC1)CC(NC(=O)c1ccccn1)CO2` (stereo not given) the value was 28.4%; for `Cc1cnn(C2CN(CC(O)COCc3ccc4c(c3)OCO4)C2)c1` (stereo not given), 32.3%; for `Cc1cc(C)n(CC(C)NC(=O)NCc2c(C)cc(C)[nH]c2=O)n1` (stereo not given), 50.8%.

`O=C1CC2(CNCCN(C(=O)Nc3ccccc3)C2)CN1` (stereo not given): the INHIBITION is 16.1%. As for `CC(=O)NCCN1CCC(c2cccs2)CC1`, the INHIBITION was found to be -19.4%. For `O=C(NCc1nncn1C1CC1)c1ccccc1OCC1CC1`, the INHIBITION came out at 25.6%. Regarding `N#CC1(C(=O)N2CCCN(c3nccs3)CC2)CCCCC1`, the INHIBITION worked out at 11.45%.

Regarding `CCN(C)c1ccc(CNS(=O)(=O)CC2CCCO2)cc1F` (stereo not given), the INHIBITION is 24.4%.

For the compound `COCc1noc(C2(c3ccc(F)cc3)CCOCC2)n1`, the INHIBITION stood at 15.1%.

As for `CCN(C(=O)c1ccc2nnc(C3CCN(C(C)=O)C3)n2c1)C(C)C` (stereo not given), the INHIBITION is 50.3%. As to `Cc1c(C)n(-c2ccccn2)c2nc3c(c(N)c12)CCCC3`, the INHIBITION is given as 67.1%.

Take `Cc1cc(CN2C[C@@H](C)[C@@]3(CCN(CC(=O)N(C)C)C3=O)C2)oc1C`: the INHIBITION was determined as 51.2%. For `COCCn1cc2c(n1)C(CNCc1cccc(OC)c1)OCC2` (stereo not given) the value was 17.4%; for `CNC(=O)NC(=O)C(C)N1CCC(c2c[nH]c3ccc(OC)cc23)CC1` (stereo not given), 61.5%; for `CN(C)C(=O)CN1CCC2(CCCN(Cc3ccsc3)C2)C1=O` (stereo not given), 18.6%. With `CCc1cnc(C)nc1NC1CC(=O)N(CC)C1` (stereo not given) the figure was 14.9%; with `CCc1nnc(Nc2cccc(C3CCN(S(=O)(=O)N(C)C)CC3)n2)s1`, 53.2%. On to `Cc1cnc(C(=O)N2C[C@H]3CN(Cc4cccc(F)c4)C(=O)[C@H]3C2)cn1`, for which the INHIBITION came out at -9.71%. On to `COCC(=O)N1CCC2(CC1)CN(CC1CC1)c1ccc(F)cc12`, for which the INHIBITION amounted to 77.4%. For `COc1ccc(C)cc1CNCc1ccc(-n2nc(C)cc2C)nc1` the value was 18.6%; for `Cn1nc2c(cc1=O)CN(Cc1nc(-c3cccnc3)no1)CC2`, 13.3%.

Turning to `CNc1ncc(CN(C)CCN2CCCCC2)cn1`, the INHIBITION is listed as -61.5%. With `Cc1nc(NC(=O)NCc2cccnc2NCCN(C)C)sc1C` the figure was 37.7%; with `Cc1nn(C)c(C)c1C1CCCN1Cc1cccc(OCC(N)=O)c1` (stereo not given), 72.9%. For the compound `Cc1cc(C)n(CC2CCCCN2C(=O)c2ccc(C(N)=O)cc2)n1` (stereo not given), the INHIBITION was determined as -10.6%. With `N#Cc1ccccc1CN1C[C@H]2CC[C@@H](C1)N(CC1CC1)C2=O` the figure was 25.1%; with `COc1cccc2cc(CNC(=O)N3CCCC(O)C3)oc12` (stereo not given), 42.7%; with `CC(C)N1CCCC(c2cc(C(F)(F)F)nc3nccn23)C1` (stereo not given), 3.03%. With `CN1CC(=O)N(c2ccccc2)CC12CCN(C(=O)c1cnccn1)C2` (stereo not given), the INHIBITION is recorded as 29.3%.

On to `CC(=O)N1CC2(CCCCN2Cc2ccc(Cl)cc2)Cc2ccccc21` (stereo not given), for which the INHIBITION came out at 59%. For `COc1cccc2c1ccn2CCC(=O)N1CCCC(C(=O)O)C1` (stereo not given) the value was -22.9%; for `COc1ccc(OC)c(CNCc2c(C)nc3sc(C)cn23)c1`, 10.8%. With `O=C(c1cc(-c2cccs2)cs1)N1CCSCC1` the figure was -61.1%. On to `CCc1nc(CN(CC(N)=O)C(C)C)cs1`, for which the INHIBITION amounted to 22.5%. For `CC(C)(C)c1ncc2c(n1)CN(c1cc(NCCO)nc(N)n1)C2` the value was 3.84%; for `CNC(=O)c1cnc(C=Cc2cc(OC)c3c(c2)OCCO3)s1`, 41.4%; for `CCC(=O)Nc1cccc(OCC(=O)N(C)Cc2nccn2CC)c1`, 66.1%.

Take `CCCNS(=O)(=O)c1cnccc1N1CCN(C(C)C)CC1`: the INHIBITION is -15.5%. With `CCN(CCNS(=O)(=O)C1CCOCC1)C(=O)OC(C)(C)C` the figure was -21.2%; with `O=C(Nc1ccc(OCc2cccc(F)c2)c(F)c1)C1COCCO1` (stereo not given), 78.4%; with `O=C(CO)N1C[C@H]2CN(Cc3cccc(F)c3)C(=O)[C@H]2C1`, 40.4%. On to `CCN(Cc1ccccn1)Cc1cc(Cl)ccc1OC`, for which the INHIBITION is on record as 39.1%. With `CCCN1CCC(CC(=O)N2CCC(C(O)c3nccn3C)CC2)CC1` (stereo not given) the figure was 6.69%. For `O=C(CN1CCCC1Cn1cncn1)NCCC1=CCCCC1` (stereo not given) the value was 27.6%; for `c1cnc(NCc2nnn3c2CN(Cc2ccsc2)CCC3)nc1`, 39.8%; for `COCCN1CCC2(CCCN(Cc3ccoc3)C2)C1=O` (stereo not given), 8.74%. Take `CN1C(=O)CC(C(=O)O)C12CCN(c1ccc3cccc(Cl)c3n1)CC2` (stereo not given): the INHIBITION stood at -0.273%. With `Cc1nc(CN2CCC3(CCCN(C(=O)c4cnccn4)C3)C2)cs1` (stereo not given) the figure was -2.46%; with `CC(=O)N(Cc1ccsc1)c1ccccc1`, 24.2%. Take `COc1cc(C)c(C2CC(=O)Nc3cc(NS(C)(=O)=O)ccc32)cc1C` (stereo not given): the INHIBITION turned out to be -5.22%.

As for `Clc1ccc(C2(NCc3noc(C4CC4)n3)CCC2)cc1`, the INHIBITION is on record as 8.18%.

Consider `NC(=O)CC1CCCN(C(=O)NCC2(c3cccs3)CCCC2)C1` (stereo not given), for which the INHIBITION amounted to -9.51%.

Source of the values: ChEMBL document CHEMBL4513216, “Probing the Open Global Health Chemical Diversity Library for Multistage-Active Starting Points for Next-Generation Antimalarials” (ACS Infect Dis, 2020).
